Among all 190,000 compounds or so, about 3,500 (1.8%) were called active. What follows is part of a selection rich in actives, with near analogues and random picks from the rest. Unmarked numbers belong to inactive results.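 How the source made its calls: active means inhibition above a set limit, 3 SD over mean compound inhibition (cut at about 8.4% in these data); inactive means the rest.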

The test is described as follows: inhibitors of the yeast RAM network, primary screen, dse1pr::URA3 reporter, 5-FOA selection (AID 868).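 Further: 0% = DMSO-only wells with no growth and 100% = 10 µM 1-NA-PP1 full growth; inhibition rescues growth on 5-FOA so higher OD means more RAM inhibition.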 The note with it: S. cerevisiae dse1pr::URA3 reporter, 5-FOA growth OD615, 2 d; at 50 µM; active compounds read high; analog-sensitive cbk1-as2 kinase mutant strain.
With `O=C(NN=C1CCC(=NNC(=O)c2cccnc2)CC1)c1cccnc1`, the inhibition (commonly the change of the read-out against control, counted positive when it falls) is 1.46%.
As for `COc1ccc(C2C=C(c3ccc(Br)cc3)Nc3nc(NS(C)(=O)=O)nn32)cc1` (stereo not given), the inhibition was 13.4% (active).
On to `Cc1ccc(COc2ccc(/C=N/NC(=O)CN3CCCCC3)cc2)cc1`, for which the inhibition is 0.5%.
Turning to `Cc1ccc(C(=O)NC(=S)Nc2ccc(N3CCOCC3)cc2)cc1`, the inhibition is 0.79%.
The value for `COc1cc(NC(=O)N2CCOCC2)cc(OC)c1` was 0.39%.
In the case of `Cc1sc2c(c1C)c(=O)n(-c1ccccc1)c(=O)n2CC(=O)NCC1CCCO1` (stereo not given), the inhibition is 1.92%.
The value for `Cc1ccc(CN2CCN(Cc3ccc4ncccc4c3)CC2CCO)cc1` (stereo not given) was 0.13%; that for `Cc1cccc(N2C(=O)CC(SC(N)=Nc3ccccc3)C2=O)c1` (stereo not given) was 5.62%; that for `Cc1ccc(NC(=O)c2cccnc2C(=O)Nc2ccc(C)cc2)cc1` was 2.98%.
With `Cc1cc([N+](=O)[O-])ccc1NC(=O)c1ccc(NC(=O)C(C)C)cc1`, the inhibition is 0%.
As for `NC(=O)CCC(NS(=O)(=O)c1ccc(Cl)cc1)C(=O)NCc1ccccc1Cl` (stereo not given), the inhibition was 2.16%.
Turning to `Cc1cccc(NC(=O)Cn2c(=O)n(Cc3ccccc3)c(=O)c3c(C)c(C)sc32)c1`, the inhibition was 2.47%.
Turning to `N/C(Cc1ccc([N+](=O)[O-])cc1)=N\OC(=O)COc1ccc2ccccc2c1`, the inhibition is 12% (active).
The same measure for `O=C(Nc1cc(S(=O)(=O)N2CCOCC2)ccc1Cl)c1cc(=O)c2ccccc2o1`: 1.91%; for `CC(=O)N1CCN(c2cccc(C)c2C)CC1`: 2.09%; for `NC(=O)COc1ccc(NC(=O)c2ccccc2-c2ccccc2)cc1`: 0.63%.
Take `Cc1ccc(N=Cc2c(O)n(-c3nccs3)c(=O)c3ccccc23)c(C)c1`: the inhibition was 8.99% (active).
Consider `C=CS(=O)c1sc(Cl)c(N2CCOCC2)c1[N+](=O)[O-]` (stereo not given), for which the inhibition was -1.6%.
As for `COc1ccc(NS(=O)(=O)c2ccc(NC(=S)NC(=O)CC(C)C)cc2)cc1`, the inhibition was 9.99% (active).
Take `N#C/C(=C(/O)COC(=O)COc1ccc(Cl)cc1)c1nc2ccccc2[nH]1`: the inhibition is 3.15%.
For `COc1ccc(C(=O)NC(=S)Nc2ccc(N3CCCC3)cc2)cc1OC`, the inhibition was 12.4% (active).
`O=C(CC(=O)N/N=C\c1ccc(F)cc1)NCCc1ccccc1`: the inhibition was 0.75%.
For the molecule `C/C(N)=C(/C#N)C(=O)COC(=O)c1cc(-c2ccccc2)nc2ccc(Br)cc12`, the inhibition is 3.84%.
For `Cn1c(-c2ccc(F)cc2)cnc1SCC(=O)NCc1ccco1`, the inhibition is 1.92%.
As to `O=C(CCCN1C(=O)/C(=C\c2ccco2)SC1=S)Nc1cccc2ccccc12`, the inhibition is 4.94%.

The values above are taken from PubChem BioAssay AID868 (SRMLSC, 2007).
